Several values for one entry are separate records, joined by “and”; a condition that tells them apart may be missing. Identical values can stand only once. Some compounds were tested as several samples or in several runs, with calls that do not always agree. Activity calls are given as the source filed them. The calls were made as follows: active = hit-call score of the fitted dose curve at least 0.9, where 1 is the maximum; inactive = score below 0.9.

Assay [1] in a line: ATG_PBREM_CIS: Attagene CIS-FACTORIAL HepG2 Assay for human Phenobarbital-responsive Enhancer Module (PBREM) (AID 2282955). Conditions: HepG2 PBREM cis-reporter, Attagene multiplexed transcription; actives raise or lower the signal. The essentials:
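Endogenous transcription factors in human liver HepG2 cells drive a PBREM cis-element reporter, whose transcript level after 24 h treatment is quantified by RT-PCR with capillary electrophoresis; activity fitted in both directions against DMSO.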

Assay [2] deals with Paired box protein Pax-6 (Homo sapiens) (UniProt P26367). The assay can be described thus: ATG_Pax6_CIS: Attagene CIS-FACTORIAL HepG2 Assay for human Paired Box 6 (PAX6) (AID 2282956). Conditions: HepG2 CIS-FACTORIAL PAX6 reporter transcription, RNA readout; actives raise or lower the signal. Put shortly:
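HepG2 cells transiently transfected with multiplexed cis-promoter reporter units (endogenous TF activity) were dosed for 24 h. Reporter mRNA was quantified by RT-PCR, 6-FAM labeling, HpaI digestion and capillary electrophoresis; bidirectional fitting versus DMSO baseline.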

A short description of assay [3]: ATG_PXRE_CIS: Attagene CIS-FACTORIAL HepG2 Assay for human Pregnane X Receptor Element (PXRE) (AID 2282957). Conditions: HepG2 Attagene CIS-FACTORIAL PXRE reporter, mRNA; actives raise or lower the signal. Put shortly:
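Multiplexed cis-reporter assay in transiently transfected human HepG2 cells; 24 h chemical exposure. Reporter transcripts quantified by RT-PCR with fluorescent labeling and capillary electrophoresis.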

Assay [4] can be described thus: ATG_PPRE_CIS: Attagene CIS-FACTORIAL HepG2 Assay for human Peroxisome Proliferator-activated Response Element (PPRE) (AID 2282958). Conditions: HepG2 PPRE cis-element reporter, Attagene transcription factor profiling; actives raise or lower the signal. Put shortly: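 HepG2, transient MRTU transfection (cis promoter elements, endogenous TFs). 24 h dosing. RNA → oligo(dT) RT → PCR → 6-FAM primer extension → HpaI digest → CE. Bidirectional fit vs DMSO.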

Assay [5] can be described thus: ATG_RORE_CIS: Attagene CIS-FACTORIAL HepG2 Assay for human RAR-related Orphan Receptor Element (RORE) (AID 2282959). Conditions: HepG2 Attagene cis-factorial RORE reporter, mRNA; actives raise or lower the signal. The essentials: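 Transient MRTU transfection of human HepG2 liver cells (FuGene 6); 24 h compound exposure; TriZol RNA, oligo(dT) RT, PCR, FAM labeling, HpaI cut, CE fragment analysis. DMSO = negative control/baseline.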

Assay [6] addresses Transcription factor Sp1 (Homo sapiens) (UniProt P08047). The assay can be described thus: ATG_Sp1_CIS: Attagene CIS-FACTORIAL HepG2 Assay for human Specificity Protein 1 (Sp1) (AID 2282961). Conditions: HepG2 Sp1 cis-reporter transcription, actives raise or lower the signal. Put shortly: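 Transient MRTU-transfected HepG2, 24 h compound exposure. Total RNA → oligo(dT) RT → PCR of reporter → 6-FAM primer extension → HpaI digest → CE. Endpoint fitted both directions vs DMSO.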

Assay [7] can be described thus: ATG_SREBP_CIS: Attagene CIS-FACTORIAL HepG2 Assay for human Sterol Regulatory Element Binding (SREBP) (AID 2282962). Conditions: HepG2 Attagene cis-factorial SREBP reporter, mRNA; actives raise or lower the signal. The essentials:
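HepG2 cells transiently transfected with multiplexed cis-element reporter units report endogenous transcription factor activity. After 24 h of chemical exposure, reporter mRNA was quantified by RT-PCR, 6-FAM labelling, HpaI digestion and capillary electrophoresis; bidirectional fits used DMSO as baseline.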

In assay [8] the target is Signal transducer and activator of transcription 3 (Homo sapiens) (UniProt P40763). The assay can be described thus: ATG_STAT3_CIS: Attagene CIS-FACTORIAL HepG2 Assay for human Signal Transducer and Activator of Transcription 3 (STAT3) (AID 2282963). As to conditions: HepG2, Attagene cis-factorial STAT3 reporter transcription; actives raise or lower the signal. The essentials:
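Endogenous STAT3-responsive cis-element activity was read in transiently transfected HepG2 cells after 24 h treatment. Reporter transcripts were quantified via RT-PCR and capillary electrophoresis, with DMSO as negative control and bidirectional curve fitting.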

Assay [9] in a line: ATG_TA_CIS: Attagene CIS-FACTORIAL HepG2 Assay for human TA Basal Promoter (AID 2282964). As to conditions: HepG2 Attagene CIS-factorial TA basal promoter reporter; actives raise or lower the signal. The essentials: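 Fluorescence from labelled RT-PCR reporter fragments, separated by capillary electrophoresis, gives the signal. Cells: HepG2 transiently carrying multiple reporter units, 24 h chemical dosing. Gain or loss relative to DMSO.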

Assay [10] can be described thus: ATG_Sox_CIS: Attagene CIS-FACTORIAL HepG2 Assay for human SRY-box transcription factor (SOX) (AID 2282960). Conditions: HepG2 Attagene cis-factorial SOX reporter, mRNA; actives raise or lower the signal. The essentials:
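Endogenous factor activity in human liver HepG2 cells carrying transfected cis-regulated reporter units. RNA taken 24 h post-dose, reverse-transcribed, PCR-amplified and sized by capillary electrophoresis. Gain or loss of signal fitted relative to DMSO.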

Sequence of Signal transducer and activator of transcription 3 (Homo sapiens) (P40763 whole entry, looked up): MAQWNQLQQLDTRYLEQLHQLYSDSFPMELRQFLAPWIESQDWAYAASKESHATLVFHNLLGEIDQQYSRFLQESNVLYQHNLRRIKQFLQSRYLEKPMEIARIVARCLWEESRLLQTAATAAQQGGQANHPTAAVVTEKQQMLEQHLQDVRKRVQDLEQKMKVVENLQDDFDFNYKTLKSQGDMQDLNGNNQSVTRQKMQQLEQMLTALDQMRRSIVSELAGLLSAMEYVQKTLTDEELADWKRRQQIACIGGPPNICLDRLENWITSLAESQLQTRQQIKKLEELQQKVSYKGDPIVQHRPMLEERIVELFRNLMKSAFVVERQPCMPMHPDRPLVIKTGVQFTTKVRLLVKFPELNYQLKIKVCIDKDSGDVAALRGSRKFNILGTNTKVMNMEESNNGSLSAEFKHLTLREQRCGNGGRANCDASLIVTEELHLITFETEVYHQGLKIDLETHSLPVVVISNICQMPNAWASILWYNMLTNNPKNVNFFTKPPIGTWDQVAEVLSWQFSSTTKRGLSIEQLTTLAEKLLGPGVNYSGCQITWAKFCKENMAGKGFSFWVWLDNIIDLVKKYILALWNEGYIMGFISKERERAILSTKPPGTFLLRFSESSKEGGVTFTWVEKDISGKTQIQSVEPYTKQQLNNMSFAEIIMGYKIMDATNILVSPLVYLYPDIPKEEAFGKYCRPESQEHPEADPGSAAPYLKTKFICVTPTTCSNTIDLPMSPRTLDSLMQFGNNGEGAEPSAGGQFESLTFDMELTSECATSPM
Sequence of Transcription factor Sp1 (Homo sapiens) (P08047 whole entry, looked up): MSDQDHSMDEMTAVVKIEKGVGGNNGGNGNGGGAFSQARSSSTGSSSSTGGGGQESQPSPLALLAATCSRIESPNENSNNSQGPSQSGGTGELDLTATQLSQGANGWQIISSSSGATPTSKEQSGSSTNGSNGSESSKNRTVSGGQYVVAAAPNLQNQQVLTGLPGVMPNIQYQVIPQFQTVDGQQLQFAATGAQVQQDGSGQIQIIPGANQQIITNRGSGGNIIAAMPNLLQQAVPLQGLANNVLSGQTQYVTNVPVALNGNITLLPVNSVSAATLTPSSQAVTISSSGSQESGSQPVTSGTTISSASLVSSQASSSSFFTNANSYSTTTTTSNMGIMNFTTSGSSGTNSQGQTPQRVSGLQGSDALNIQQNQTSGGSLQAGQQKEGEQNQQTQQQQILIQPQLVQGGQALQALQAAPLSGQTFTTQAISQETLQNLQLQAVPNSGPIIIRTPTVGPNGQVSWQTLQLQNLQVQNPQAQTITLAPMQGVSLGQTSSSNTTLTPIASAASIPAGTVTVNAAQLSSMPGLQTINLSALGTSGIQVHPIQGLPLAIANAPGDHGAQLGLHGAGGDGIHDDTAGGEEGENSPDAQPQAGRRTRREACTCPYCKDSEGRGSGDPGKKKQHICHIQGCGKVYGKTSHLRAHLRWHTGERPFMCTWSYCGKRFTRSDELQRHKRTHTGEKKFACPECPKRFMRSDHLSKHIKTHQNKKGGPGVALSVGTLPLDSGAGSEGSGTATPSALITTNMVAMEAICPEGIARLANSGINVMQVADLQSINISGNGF
Sequence of Paired box protein Pax-6 (Homo sapiens) (P26367 whole entry, looked up): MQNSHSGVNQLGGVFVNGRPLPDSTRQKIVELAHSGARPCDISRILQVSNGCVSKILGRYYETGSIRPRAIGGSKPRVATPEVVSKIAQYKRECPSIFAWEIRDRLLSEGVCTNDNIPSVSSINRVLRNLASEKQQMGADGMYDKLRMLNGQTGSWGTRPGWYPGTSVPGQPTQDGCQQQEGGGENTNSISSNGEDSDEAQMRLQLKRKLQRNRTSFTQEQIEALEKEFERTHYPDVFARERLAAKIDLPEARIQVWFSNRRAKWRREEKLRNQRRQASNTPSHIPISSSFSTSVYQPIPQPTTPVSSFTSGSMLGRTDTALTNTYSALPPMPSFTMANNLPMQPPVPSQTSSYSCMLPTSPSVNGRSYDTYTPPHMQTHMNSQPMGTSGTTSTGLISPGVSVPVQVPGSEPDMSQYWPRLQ

Consider `NC(=O)N1C(=O)C(C(=O)c2cc(Cl)cs2)c2cc(F)c(Cl)cc21` (stereo not drawn), for which the AC50 in assay [1] is 11 µM (active); in assay [3], 4.07 µM (active); in [5], 13.7 µM (active); in assay [7] it was 4.78 µM (active). The molecule was classed as inactive in assay [2], in assay [4], in assay [6], in assay [8] and in assay [9].

In the case of `O=C(/C=C/c1ccc(O)cc1)CC(=O)/C=C/c1ccc(O)cc1`, the result in assay [1], in assay [3], in assay [4], in assay [6], in assay [7] and in assay [8] was inactive. The molecule was classed as inactive in assay [9]. For the same molecule, the values for the AC50 in assay [2], in [5] and in [10] were 14.6 µM (active), 2.56 µM (active) and 25.7 µM (active), respectively.

As to `CC(C)(C)c1cc(C(C)(C)C)c(O)c(C(C)(C)C)c1`, the outcome in [1], in [2], in [5], in [10], in assay [6] and in assay [7] was inactive. Also, the result in assay [8] and in [9] was inactive. For the same molecule, the AC50 was 3.08 µM (active) and 6.33 µM (active) in assay [3]; 416 nM (active) and 8.82 µM (active) in assay [4]; 80.6 µM (active) in assay [6]; 11.7 µM (active) in [7].

As for `CCCCCCCCCCCCN1CCCC1=O`, the result in assay [1], in assay [2], in assay [4], in assay [5], in assay [10] and in [7] was inactive. Also, the result in assay [8] and in assay [9] was inactive. Further, the AC50 in assay [3] was 4.43 µM (active).

Take `CCCCCCC(=O)O`: the outcome in assay [1], in [2], in assay [3], in assay [5], in assay [6] and in assay [7] was inactive. Also, the call in assay [8] and in assay [9] was inactive. For the same molecule, the AC50 in assay [3] was 53.4 µM (active).

For the molecule `CCCCCCCCCCCCCC[N+](C)(C)C`, the result in assay [1], in [2], in [3], in [4], in [5] and in assay [10] was inactive. The molecule was classed as inactive in [6], in [8] and in assay [9]. Moreover, the concentration at half-maximal activity (AC50) in assay [7] is 6.57 µM (active) and 2.76 µM (active); in assay [8] it was 18.1 µM (active).

Turning to `CC[C@H](C)[C@@H](C(=O)O)n1sc2ccccc2c1=O`, the result in [1], in [2], in assay [3], in [4], in [5] and in assay [10] was inactive. Moreover, the call in assay [7], in [8] and in [9] was inactive.

`O=C(O)Cc1cc(I)c(Oc2cc(I)c(O)c(I)c2)c(I)c1`: the AC50 was 113 µM (active) and 17.5 µM (active) in assay [1]; 67 µM (active) in [2]; 4.68 µM (active) and 13.3 µM (active) in assay [4]; 53.6 µM (active) and 10.8 µM (active) in [5]; 31.3 µM (active) and 17 µM (active) in [6]; 4.05 µM (active) and 5.53 µM (active) in [7]. In addition, in [9], the AC50 was 84.2 µM (active). In addition, the molecule was called inactive in assay [2], in assay [3], in assay [8] and in assay [9].

On to `CCCOc1sc(C(=O)N2CCC(c3cc(CN)ccc3F)CC2)c(C)c1Br`, for which the result in assay [1], in assay [2], in assay [4], in assay [5], in assay [6] and in [8] was inactive. In addition, in assay [9], the outcome was inactive. Moreover, the concentration at half-maximal activity (AC50) is 2.09 µM (active) in assay [3] and 3.7 µM (active) in assay [7].

As for `CCCCCCCCCCCCc1ccccc1S(=O)(=O)O`, the outcome in assay [1], in assay [2], in assay [4], in [5], in assay [10] and in [6] was inactive. Further, the call in assay [7], in assay [8] and in assay [9] was inactive. The AC50 in [3] is 4.41 µM (active).

Turning to `COc1ccc([N+](=O)[O-])cc1N`, the outcome in assay [1], in assay [2], in [3], in assay [4], in assay [5] and in assay [6] was inactive. In addition, the result in assay [7], in [8] and in assay [9] was inactive.

With `Nc1cccc2c(N)cccc12`, the result in assay [1], in [2], in [3], in assay [4], in [5] and in [7] was inactive. Also, the call in [8] and in [9] was inactive.

For `CN1CCN(c2ccccc2/C=C2\SCCN(c3ccc(Cl)c(Cl)c3)C2=O)CC1`, the outcome in [1], in assay [2], in assay [4], in [5], in [10] and in assay [6] was inactive. Also, the molecule was called inactive in assay [8] and in assay [9]. In addition, the AC50 is 2.88 µM (active) in assay [3] and 5.37 µM (active) in [7].

As to `CCc1nn(C2CCCCC2)c2cc(C3(C#N)CCC(C(=O)O)CC3)ccc12` (stereo not drawn), the outcome in assay [1], in assay [3], in [10] and in assay [8] was inactive. Also, the AC50 is 100 µM (active) in assay [2]; 438 nM (active) in assay [4]; 32.4 µM (active) in assay [5]; 65.5 µM (active) in [7]; 69.9 µM (active) in [9].

Regarding `NCC(F)(F)C(F)(F)C(F)(F)C(F)(F)C(F)(F)C(F)(F)C(F)(F)F`, the result in assay [1], in assay [2], in assay [3], in assay [4], in assay [5] and in assay [10] was inactive. In addition, the molecule was called inactive in assay [6], in assay [7], in assay [8] and in [9].

Turning to `CC1=C(/C=C/C(C)=C/C=C/C(C)=C/C(=O)O)C(C)(C)CCC1`, the concentration at half-maximal activity (AC50) in [1] was 6.62 µM (active); in assay [2], 42.8 µM (active); in assay [3] it was 1.48 µM (active) and 1.26 µM (active); in assay [4] it was 43.6 nM (active) and 9.62 µM (active); in assay [5], 8.89 µM (active); in assay [10], 51.1 µM (active) and 24.6 µM (active). For the same molecule, the half-maximal activity concentration (AC50) in [9] was 21.4 µM (active). Further, the result in assay [1], in assay [2], in assay [5], in assay [7], in assay [8] and in [9] was inactive.

The AC50 is the concentration giving half of the maximal activity seen.

Source of the values: PubChem BioAssay (EPA / NIEHS).
